This passage reports binding signal results from publication PMC12136788.

B1: chr5:172042892:172042993:-|3pUTR|ENSG00000072786|msi1|total|mutant (ssRNA)
RNA: GGGAGUUCUACAGUCCGACGAUCGAUUCUCCCGCUUCAACCUUGAGCCGCUGGGACGACAGAUACAUGCUACUGCACCCAGCCCGGUUAAGGUUCUGUAUACUCUGUCUUUCUAAAGCAAUUCCCUGGAAAUUUUCUCAACAUCAACAGAGGAUUGAGCAUCA
B2: chr9:69711526:69711627:-|3pUTR|ENSG00000188647|unk|FALSE|unique (ssRNA)
RNA: GGGAGUUCUACAGUCCGACGAUCGAACUGCUGUAGUCUUCUGCAAUCAGUCUCUGUAUUGGUAUAUCCAGUACUAUCGGGUUUAGGUUCUUUUUAUUUUUCCUUAAAUCUUACUUGUUUCUAGCGUCUUAAGAGUGGUAAUGGCAACAGAGGAUUGAGCAUCA
B3: chr22:49888080:49888186:+|3pUTR|ENSG00000100426|unk|FALSE|unique (ssRNA)
RNA: GGGAGUUCUACAGUCCGACGAUCUGGCUUAUUAACAGGGAAGAAGCUUGUUAUAUUCCAGUUGUAAGAAUAGCCUUAGUGUUUAGAUUUUUUUAUGAUAGGGAAGAUGCGGCCAUCACUGGGAUAUUUUCAAAUCCCAAGGACCAACAGAGGAUUGAGCAUCA
B4: chr19:35555165:35555334:-|CDS|ENSG00000105675|control|control|control (ssRNA)
RNA: GGGAGUUCUACAGUCCGACGAUCGGCCGUCACGGGGGAUGGUGUGAAUGACUCCCCAGCUCUGAAGAAGGCAGACAUCGGAGUAGCCAUGGGCAUCGCUGGCUCAGAUGCUGCCAAAAAUGCAGCUGACAUGAUCCUGCUGGACAACAGAGGAUUGAGCAUCA
B5: chr7:39987650:39987751:+|CDS|ENSG00000065883|unk|total|mutant (ssRNA)
RNA: GGGAGUUCUACAGUCCGACGAUCUCCCGGCAUUCAAGAUCUCGCCGCAGGCACAGAUUGUCCCGAUCCAGAAGUCGUCAUUCCCGUAUUUCUCCCCGCACACUAACUCUGAAGAGCCGCCUGGCAGCUGAAUUGAACAAGAAUCAACAGAGGAUUGAGCAUCA
B6: chr1:6224442:6224573:-|3pUTR|ENSG00000116237|msi1_unk|FALSE|overlapping (ssRNA)
RNA: GGGAGUUCUACAGUCCGACGAUCCUAUACAAUUUUAAAAAUACUUCCUCAUAGGAUGCUUUGGCCCUUCAUCUAUUUAAUCAUAGCUACAUACCUAUUUUUUAUAAGUAGCAGUACACAUUCAAAGGGGUAUUCCUAGCUCAACAACAGAGGAUUGAGCAUCA
B7: chr11:69653362:69653473:+|3pUTR|ENSG00000110092|msi1_unk|FALSE|overlapping (ssRNA)
RNA: GGGAGUUCUACAGUCCGACGAUCACUGCCAUGUACUAGUUUUAGUUUUCUCUUAGAACAUUGUAUUACAGAUGCCUUUUUUGUAGUUUUUUUUUUUUUUAUGUGAUCAAUUUUGACUUAAUGUGAUUACUGCUCUAUUCCAAACAACAGAGGAUUGAGCAUCA
B8: chr2:165880514:165880799:-|CDS|ENSG00000123607|control|control|control (ssRNA)
RNA: GGGAGUUCUACAGUCCGACGAUCGAUGGCAUGGAAAUAUAGCAAUCGGACAAAUCCGGCAGUAGGUGAGUUUGGCAAUCACCUAGAUUUUUCACAGAAAAAUUAUGUUGUAUUUAUUAAUUUUCAUUUAAAUGCAUUUGAUUUCAACAGAGGAUUGAGCAUCA
B9: chr21:25881503:25881610:-|3pUTR|ENSG00000142192|msi1_unk|FALSE|overlapping (ssRNA)
RNA: GGGAGUUCUACAGUCCGACGAUCACAAACCCGUUUUAUGAUUUACUCAUUAUCGCCUUUUGACAGCUGUGCUGUAACACAAGUAGAUGCCUGAACUUGAAUUAAUCCACACAUCAGUAAUGUAUUCUAUCUCUCUUUACAUUUCAACAGAGGAUUGAGCAUCA
B10: chr1:6224442:6224573:-|3pUTR|ENSG00000116237|msi1_unk|total|mutant (ssRNA)
RNA: B6 RNA with U51C, A52C, U83C, A84C, U108C, A109C, U136C, A137C
B11: chr7:158734047:158734148:-|3pUTR|ENSG00000117868|msi1_unk|total|mutant (ssRNA)
RNA: GGGAGUUCUACAGUCCGACGAUCCUACCCGGAACACACCCUCUCACAGACGUACCAAUGUUAUUUUUAUAAUUUCAUGGAUUCCGUUAUACAUACCUUAACCGUUUUAUAAAAUUGUUGACAUUUCAGGCAAAUUUGGCCAAUCAACAGAGGAUUGAGCAUCA
B12: chr7:158734047:158734148:-|3pUTR|ENSG00000117868|msi1_unk|FALSE|overlapping (ssRNA)
RNA: B11 RNA with C83U, C84A, C101U, C102A
B13: chrX:129805617:129805718:-|3pUTR|ENSG00000188706|msi1|FALSE|unique (ssRNA)
RNA: GGGAGUUCUACAGUCCGACGAUCUCUUUUCCCAUUAGAUAUAUGUAAGUAGUUGUAGUAGAGAUAAUAAUUGACAUUUCUCGUAGACUACCCAGAAACUUUUUUAAUACCUGUGCCAUUCUCAAUAAGAAUUUAUGAGAUGCCCAACAGAGGAUUGAGCAUCA
B14: chr11:69653362:69653473:+|3pUTR|ENSG00000110092|msi1_unk|total|mutant (ssRNA)
RNA: B7 RNA with U36C, A37C, U42C, A43C, U53C, A54C, U83C, A84C
B15: chr12:68839811:68839877:+|CDS_3pUTR|ENSG00000135679|msi1_unk|FALSE|overlapping (ssRNA)
RNA: GGGAGUUCUACAGUCCGACGAUCAUAAGCCCUGCCCAGUAUGUAGACAACCAAUUCAAAUGAUUGUGCUAACUUAUUUCCCCUAGUUGACCUGUCUAUAAGAGAAUUAUAUAUUUCUAACUAUAUAACCCUAGGAAUUUAGACCAACAGAGGAUUGAGCAUCA
B16: chrX:129805617:129805718:-|3pUTR|ENSG00000188706|msi1|total|mutant (ssRNA)
RNA: B13 RNA with U35C, A36C, U49C, A50C, U55C, A56C, U58C, A59C, U83C, A84C
B17: chr19:9526975:9527076:-|3pUTR|ENSG00000130818|unk|total|mutant (ssRNA)
RNA: GGGAGUUCUACAGUCCGACGAUCCCUCUCAGACCUUCCAUCAUUACUAUAUUUCACUUUUAUGCCUAUAAACACACACAAAUCCGCAUAUGUAAUCUAAUACAUUGCCGCUAUUUUUCAGAAGUUAUCAGAUCAAUUAAGUAUCAACAGAGGAUUGAGCAUCA
B18: chr2:205797254:205797461:+|3pUTR|ENSG00000118257|msi1|total|mutant (ssRNA)
RNA: GGGAGUUCUACAGUCCGACGAUCUCACCCUCCCAUGAUGCGCAGUGUUCAGAAAGCUGGUAAGUCCCCGGGAUUUCCAGAAGCCGCCUGCAGAAGAAGGUAAGUUUGAAAGCCACUCCAGGGGUCCUGAUGCUGUCAUGCUCACAACAGAGGAUUGAGCAUCA
B19: chr1:233671823:233671924:+|3pUTR|ENSG00000135750|msi1|total|mutant (ssRNA)
RNA: GGGAGUUCUACAGUCCGACGAUCUGCUGCUGUGGUCCGAAGCAGAUUUUAUACUUUUAACUGGAAACUUUGGGGUUUGCAUUCCGAUCAUUCCGCUGAUGGCUAAACCGCAAAAUUUAUAUUCCGAAGCAAAAAAAAAAAGCACAACAGAGGAUUGAGCAUCA
B20: chr3:133826890:133826991:-|3pUTR|ENSG00000154917|unk|total|mutant (ssRNA)
RNA: GGGAGUUCUACAGUCCGACGAUCUUUGAACGUGUUUCAGAUGUCAUGUGUUCCGUUUUUAUAUGUGUGUACAUAAUUAUAUACCGAGACCGACUUGUGUAUACACCUUCCACAAACACAUCCUCACGGAGAUACAUGUGCUCACAACAGAGGAUUGAGCAUCA
B21: chr4:140153917:140154018:-|5pUTR|ENSG00000196782|msi1|FALSE|bound_elsewhere (ssRNA)
RNA: GGGAGUUCUACAGUCCGACGAUCUUUGCAGUCGCCUCGGACUGUCCAUGUGUUUACUUCCCCCAGCCCGAGGAUUCGAUAUCUAGGUUCCUGUGAAAUGCAACUGAGCAGCCAAAGUACUUUGAGAACACGGGGCGGCAUAAACAACAGAGGAUUGAGCAUCA
B22: ENSG00000070961:be:win_2801|CDS|ENSG00000070961|bound_else_gene|NA|bound_elsewhere_windowed (ssRNA)
RNA: GGGAGUUCUACAGUCCGACGAUCGUCAUGCAUUCUAUCAACUUGUAGUAGUCUUUACACUCUUAUUUGCUGGAGAAAAGUUUUUUGACAUUGAUAGUGGAAGAAAUGCUCCUUUGCAUGCUCCUCCUUCAGAACAUUAUACUACAACAGAGGAUUGAGCAUCA

Changes are numbered by the printed parent chain. Over roughly 5,800 sequences, “enrichment r” has its median near 0.54; the highest 2% begin near 16. What follows is part of a selection rich in the highest values, with near analogues and random picks from the rest.

The target of this assay is MSI1 full-length (mouse, UniProt Q61474 1-362). Nature of the assay: nsRBNS (natural sequence RNA bind-n-seq); RBNS binding buffer (assumed for nsRBNS): 25 mM Tris pH 7.5, 150 mM KCl, 3 mM MgCl2, 0.01% Triton X-100, 500 ug/ml BSA, 20 U/ml SUPERase-In, 4 C; UNK is unkempt and MSI1 is Musashi-1; names of the RNAs are library labels; protein concentration not given here; high values mean tight binding.
Sequence of MSI1 full-length (Q61474 whole entry): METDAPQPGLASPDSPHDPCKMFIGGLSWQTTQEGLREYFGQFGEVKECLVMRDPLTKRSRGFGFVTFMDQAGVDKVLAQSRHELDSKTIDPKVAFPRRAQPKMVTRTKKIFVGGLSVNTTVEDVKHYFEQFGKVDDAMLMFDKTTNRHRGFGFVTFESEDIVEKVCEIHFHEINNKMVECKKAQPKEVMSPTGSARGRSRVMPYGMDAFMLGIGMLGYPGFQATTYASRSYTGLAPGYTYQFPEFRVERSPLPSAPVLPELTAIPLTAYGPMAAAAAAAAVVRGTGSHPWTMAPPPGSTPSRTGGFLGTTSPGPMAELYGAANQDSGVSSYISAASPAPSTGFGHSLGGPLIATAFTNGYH
Molecule B1 gave a binding signal of 0.391 enrichment R.

B2 had a binding signal of 3.44 enrichment R.

Molecule B3 displayed a binding signal of 11.3 enrichment R. Next, B4: 0.465 enrichment R; B5: 0.458 enrichment R. As for B6, the figure is 7.66 enrichment R; as for B7, 32.9 enrichment R; as for B8, 0.379 enrichment R. Next, B9: 0.949 enrichment R. B10 showed a binding signal of 18.3 enrichment R.

Turning to B11, the binding signal turned out to be 0.582 enrichment R. Molecule B12 came in with a binding signal of 20.8 enrichment R. As for B13, the figure is 71.9 enrichment R; as for B14, 1.65 enrichment R; as for B15, 3.21 enrichment R. Next, B16: 0.608 enrichment R; B17: 9.57 enrichment R; B18: 0.483 enrichment R.

With B19, the binding signal amounted to 0.297 enrichment R.

Consider B20, for which the binding signal amounted to 0.348 enrichment R. Next, B21: 0.362 enrichment R; B22: 0.822 enrichment R.
